Sm TGR block – qHTS Assay for the Inhibitors of Schistosoma Mansoni Peroxiredoxins. AID 485364, 2010. Potency, µM (doses to about 114 µM), inactives show at the top dose activity change, negative = inhibition, usual class: inhibitors. purified TGR, DTNB reduction, TNB absorbance 405 nm. 360,000 tested, 3% active; also: % is scaled to controls: 0 for no effect and ±100 for the full control effect; nearly all actives have a fitted effect of over 60% in size
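Kinetic colorimetric format: TGR-catalysed, NADPH-driven DTNB reduction monitored via TNB absorbance. Enzyme dispensed at 20 nM; compound exposure 15 min at room temperature before reaction start.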
NS1 function inh – qHTS Assay for Inhibitors of Influenza NS1 Protein Function; Potency, µM (highest dose often 46.1 µM), for the others: at the top dose activity, positive = more growth; 270,000 tested, 0.4% active; AID 2326, 2010; calls by dose curve; also: actives are rising curves; nearly all actives have a fitted effect of over 50% in size
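S. cerevisiae expressing influenza A NS1, grown in glucose, washed, then diluted 1:100 into pH 6.0 -URA galactose medium with 23 nl compound. Growth recovery read as OD600; NS1-free strain serves as control.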
Pf growth 48h – Primary qHTS for delayed death inhibitors of the malarial parasite plastid, 48 hour incubation; P. falciparum luciferase growth in erythrocytes, 48 h; Potency, µM (highest dose often 28.7 µM), inactives show at the top dose activity change, negative = inhibition, most hits filed as inhibitors; 310,000 tested, 5.9% active; also: % is scaled to controls: 0 for no effect and ±100 for the full control effect
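Erythrocytes infected with P. falciparum carrying an integrated firefly luciferase reporter (2% hematocrit, 0.1% parasitemia final) were exposed to compounds in RPMI 1640 with 0.5% Albumax at 37 C, 5% CO2. Growth inhibition was scored as reduced luminescence.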
AMA1 RON2 block – qHTS for Inhibitors of AMA1-RON; Towards Development of Antimalarial Drug Lead: Primary Screen; AlphaScreen AMA1-biotinylated RON2 peptide binding; Potency, µM (titrated, usually from 58.2 µM), without a hit: top-dose activity change, negative = inhibition, most hits filed as inhibitors; 360,000 tested, 0.2% active; AID 720542, 2013;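 also: 0% = vehicle wells and -100% = peptide control; nearly all actives have a fitted effect of over 45% in size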
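AMA1 (3D7) with his tag at 25 nM final met compounds first, then biotinylated RON2 peptide at 25 nM; detection used donor plus acceptor beads, 10 µg/mL apiece, read by AlphaScreen after 30 min at room temperature.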
Pf growth 96h – Primary qHTS for delayed death inhibitors of the malarial parasite plastid, 96 hour incubation. P. falciparum luciferase reporter growth, 96 h. Potency, µM (series often up to 28.7 µM), without a hit: at the top dose activity change, negative = inhibition, usual class: inhibitors. 320,000 tested, 6.9% active; also: % is scaled to controls: 0 for no effect and ±100 for the full control effect
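Two parasite generations (96 h, 37 C, 5% CO2) of compound exposure in infected erythrocytes (0.05% parasitemia, 2% hematocrit). Luciferase-reporter P. falciparum; decreased luminescence indicates inhibited growth, aimed at apicoplast-acting delayed death.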
* marks the source's active call; other numbers are inactive results; ? = inconclusive; · = no result shown; [ ] = remark or other dose. Sampled rows, rich in hits. Any-hit rate of the full collection: about 11%. Unless noted, calls follow the shape of the dose curve; as a rule, active = well fitted curve in the direction sought with a large enough effect; inconclusive = small, poorly fitted or top-dose-only effect, or another doubt; inactive = no such curve, though single readings can be large; an effect the other way counts as inactive or inconclusive. Potency is read from the fitted curve at half-maximal effect.

SMILES | Sm TGR block | NS1 function inh | Pf growth 48h | AMA1 RON2 block | Pf growth 96h
COc1ccc2c(c1)c(C(=O)N/N=C/c1ccc(OC)c(OC)c1)c(C)n2C | 0% | 9% | -11% | 0% | 15µM*
COc1cc(OC)cc(-c2nc3nc(C)c(CCC(=O)Nc4ccc(C)cc4C)c(C)n3n2)c1 | 5% | · | · | · | ·
COc1ccc(CN(C)C(C)C(=O)Nc2ccc(S(=O)(=O)N3CCOCC3)cc2)c(OC)c1 (stereo not given) | -19% | · | ? | -1% | ?
C[C@@H]1CCCCO[C@H](CN(C)Cc2ccc3c(c2)OCO3)[C@@H](C)CN([C@H](C)CO)C(=O)c2cc(NC(=O)c3ccccc3)ccc2O1 | · | · | · | -14% | ·
CCCc1c(C(=O)N/N=C(\C)c2ccc(CC(C)C)cc2)nnn1-c1nonc1N | · | · | · | 6% | ·
CS(=O)(=O)Nc1cccc(C2=NN(S(=O)(=O)c3ccc(F)cc3)C(c3cccs3)C2)c1 (stereo not given) | -13% | ? | -14% | -17% | ?
Cc1cc(CNCc2cn(C)nc2-c2ccc(Oc3ccccc3)cc2)on1 | -17% | -6% | ? | -8% | 12µM*
COc1ccccc1NC(=O)C(C)N1CCN(C/C=C/c2ccccc2)CC1 (stereo not given) | -6% | -15% | 13µM* | -6% | 17%
Cc1cccc(Oc2ccc(N)cc2)c1 | -18% | -4% | · | -14% | 34%
COc1cc2c(cc1OC)C(c1cc3ccccc3oc1=O)=NC(C)(C)C2 | 13% | -5% | 8.3µM* | 0% | 141%
CC1CCCN(S(=O)(=O)c2ccc(NC(=O)C3CCN(C(=O)C(C)(C)C)CC3)cc2)C1 (stereo not given) | -16% | · | 5.2µM* | -8% | 6.6µM*
Cc1cc(-c2ccc(C)c(S(=O)(=O)N(C)c3ccc(C)c(C)c3)c2)on1 | 6% | · | · | · | ·
COc1ccccc1C(=O)NCCC(=O)N1CCN(c2ccccc2O)CC1 | -18% | · | 12µM* | -5% | ?
CC(C)(C)OC(=O)NCCC(=O)N/N=C/c1ccc2ncccc2c1 | 0% | -6% | -17% | -12% | -12%
CCCCOc1ccc(C(=O)NNC(=S)NC(=O)CC)cc1 | 9% | -58% | 6.6µM* | 30% | ?
CCn1cc(C(=O)NCCCOC(C)C)c(=O)c2cc(S(=O)(=O)N3CCc4ccccc4C3)ccc21 | 6% | · | · | · | ·
COc1ccc(C(=O)COC(=O)CCc2ccccc2)cc1 | -4% | -2% | -12% | 1% | 14%
CSc1ccc(C(=O)N2CCc3ccc(NC(=O)c4ccccn4)cc3C2)cc1 | 8% | -4% | ? | 18% | 15µM*
O=C(O)c1ccc2c(c1)C(=O)N(c1nccs1)C2=O | 28% | -6% | 3.3µM* | -20% | 7%
O=C(c1ccccc1)c1c[nH]cc1-c1ccccc1 | 3% | -1% | 11% | -11% | 2%
Cc1ccc(S(=O)(=O)N2CCC(C(=O)NCc3ccccc3Cl)CC2)cc1 | 10% | -3% | · | 0% | 10µM*
Cc1ccc(C(=O)NCCc2nnc3ccc(SCC(=O)NCc4ccc(F)cc4)nn23)cc1 | -3% | 4% | -16% | -2% | 9.3µM*
Cc1cc(O)c(S(=O)(=O)c2ccccc2)c(C)c1NS(=O)(=O)c1ccccc1 | -7% | 8% | ? | -17% | 102%
Clc1ccc(COC(Cn2ccnc2)c2ccc(Cl)cc2Cl)c(Cl)c1 (stereo not given) | 2% | -51% | 2.1µM* | 0% | 1.7µM*
CCC(C)N1CCN(C(=O)C2CCN(S(=O)(=O)c3c(C)noc3/C=C/c3ccco3)CC2)CC1 (stereo not given) | 45µM* | 11% | ? | 7% | 46%
SMILES | Sm TGR block | NS1 function inh | Pf growth 48h | AMA1 RON2 block | Pf growth 96h
C[C@H](NC(=O)c1nc[nH]c1C(=O)NCCCCCNC(=O)OC(C)(C)C)C(=O)OCc1ccccc1 | 3% | 2% | 47% | 153% | 0%
COc1ccc(CN2CCNCC2)cc1 | 50µM* | -2% | 175% | 7% | 43%
COC(=O)c1cc(C(=O)NCCCN2CCOCC2)cc([N+](=O)[O-])c1 | 9% | 4% | 19% | -2% | 5%
CC(CCc1nc2ccccc2s1)(c1ccc(O)cc1)c1ccc(O)cc1 | · | -31% | · | · | ·
CCOC(=O)C1=C(CC)NC2=C(C(=O)CCC2)C1c1ccc(OC)c(OC)c1 (stereo not given) | 6% | -2% | 7.4µM* | -12% | ·
CC(C)Cc1ccc(C2=CSC3=NCCN23)cc1 | · | · | · | -1% | ·
O=C(O)CN(CC(=O)O)c1ccccc1 | · | 2% | · | · | ·
CCOc1ccc(-c2nonc2NC(=O)c2ccccc2C)cc1 | 2% | · | · | · | ·
CC1(C(=O)NS(=O)(=O)C2CC2)CCN(C(=O)c2cccc(OC(F)(F)F)c2)C1 (stereo not given) | · | · | · | 1% | ·
COc1ccc(C2=NCCn3nc4cc([N+](=O)[O-])ccc4c32)cc1 | 25µM* | · | ? | 19% | ?
N#Cc1c(-c2ccco2)c2c([nH]c1=S)CCCC2 | 2.8µM* | ? | -10% | -16% | 10µM*
S=C(Nc1ccc(CN2CCCCC2)cc1)Nc1cccc(Cl)c1Cl | 25µM* | -5% | ? | -14% | 114%
O=C(Nc1ccccc1)NC1CCS(=O)(=O)C1 (stereo not given) | -4% | -2%[9.22 µM] | 10% | -4% | 9.3µM*
O=C(CSc1nnc(Cn2c(=O)sc3ccccc32)n1CCc1ccccc1)N1CCOCC1 | -8% | -3% | 9.3µM* | 3% | ?
COc1ccc(/C=C/C(=O)O)cc1S(=O)(=O)N1CCCC1 | -5% | 3% | 0% | 18% | 5.9µM*
COC(=O)Cn1c(=N)n(CCN2CCCCC2)c2ccccc21 | 3% | -7% | 9% | 3% | 12%
Cc1cc(NC(=O)C(C)SCC(=O)O)no1 (stereo not given) | 1% | · | ? | 5% | 0%
COc1ccc(CN2C(=O)NC(=O)/C(=C/c3ccc([N+](=O)[O-])s3)C2=O)cc1 | 1.1µM* | -1% | 56% | -15% | 17%
COc1ccc(OC)c(NC(=O)c2nnn(Cc3ccccc3C)c2N)c1 | 2% | -37% | 12µM* | -6% | ?
COC(=O)c1ccc(-c2noc(CN(C)CCC3CCCCO3)n2)cc1 (stereo not given) | 0.1µM* | -49% | -29% | -9% | ?
Oc1ccc[n+](CCCCC[n+]2cccc(O)c2)c1 | -4% | -4% | 2% | 4% | 24%
